Experiments:
Conditions in all cases: concentration: 1 μM,replicates: in singlicate; n = 1
TNNI3K = system: TNNI3K
TRKA = system: T1, TRKA
T1 construct: gene NTRK1

TRKB = system: TRKB
TRKC = system: T2, TRKC
T2 construct: gene NTRK3

TRPM6 = system: TRPM6
TSSK1B = system: TSSK1B
TSSK3 = system: TSSK3
TTK = system: TTK
TXK = system: TXK
[1] = system: TYK2(JH1domain-catalytic)
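Note: KINOMEscan kinase panel screen.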

| SMILES | %Inh (TNNI3K) | %Inh (TRKA) | %Inh (TRKB) | %Inh (TRKC) | %Inh (TRPM6) | %Inh (TSSK1B) | %Inh (TSSK3) | %Inh (TTK) | %Inh (TXK) | %Inh [1] |
| --- | --- | --- | --- | --- | --- | --- | --- | --- | --- | --- |
| COc1ccc(Nc2nccc(N3CCC(NC(=O)c4cccc(C#N)c4)C3)n2)cc1 (stereo not drawn) [GSK1379730] | 0% | 40% | 14% | 43% | 0% | 0% | 12% | 0% | 41% | 44% |
| COc1cc2nccc(Nc3ccc(Oc4ccccc4)cc3)c2cc1OC.Cl [GI261656] | 0% | 11% | 6% | 6% | 58% | 0% | 11% | 0% | 19% | 4% |
| Cc1n[nH]c2cc(Nc3ccnc(Nc4cccc(CN5CCOCC5)c4)n3)ccc12 [GW682569] | 17% | 100% | 60% | 45% | 43% | 0% | 12% | 37% | 60% | 95.9% |
| NC(=O)c1ccc(-c2cc3ncnc(SCC(=O)O)c3s2)cc1 | 0% | 54% | 35% | 0% | 0% | 0% | 0% | 13% | 0% | 2% |
| COC(=O)c1cccc(NC(=O)NC2CCN(c3ccnc(Nc4cc(OC)c(OC)c(OC)c4)n3)C2)c1 (stereo not drawn) [GSK1379767] | 0% | 97.1% | 81% | 95.6% | 0% | 9% | 13% | 0% | 0% | 40% |
| CS(=O)(=O)Nc1ccc(-c2ccnc3[nH]ccc23)cc1 [GSK993273] | 7% | 91% | 48% | 39% | 27% | 17% | 26% | 60% | 0% | 99.6% |
| CCN1CCN(CCCC(=O)Nc2n[nH]c3nc(-c4ccc(O)cc4)c(Br)cc23)CC1 [SB-731579] | 0% | 38% | 2% | 0% | 0% | 0% | 0% | 0% | 0% | 52% |
| Nc1nccc(-c2ccc3c(N)n[nH]c3c2)n1 [GSK1034945] | 13% | 0% | 0% | 0% | 26% | 0% | 27% | 0% | 0% | 34% |
| Cl.Cl.NC[C@H](CC1CCCCC1)NC(=O)c1ccc(-c2ccnc3[nH]ccc23)s1 [GSK1581428] | 0% | 77% | 26% | 54% | 7% | 84% | 25% | 41% | 0% | 29% |
| Cn1ccc2ncnc(Oc3ccc(NC(=O)Nc4cncc(C(F)(F)F)c4)c(Cl)c3)c21 | 61% | 51% | 55% | 88% | 0% | 0% | 0% | 0% | 0% | 0% |
| OCCn1cc(-c2cnc3nnn(Cc4ccc5ncccc5c4)c3n2)cn1 | 0% | 0% | 0% | 0% | 0% | 0% | 0% | 0% | 0% | 0% |
| Cl.Nc1n[nH]c2cc(-c3ccccn3)ccc12 [GSK2189892] | 0% | 23% | 0% | 0% | 0% | 0% | 8% | 14% | 0% | 0% |
| CN(c1ccccc1CNc1nc(Nc2ccc3c(c2)CC(=O)N3)ncc1C(F)(F)F)S(C)(=O)=O | 0% | 99.2% | 94.7% | 89% | 0% | 12% | 0% | 99.5% | 0% | 88% |
| Cn1ccc2ncnc(Oc3ccc(NC(=O)Nc4cccc(C(F)(F)F)c4)c(F)c3)c21 | 82% | 100% | 88% | 96.4% | 0% | 0% | 0% | 18% | 0% | 0% |
| NC(=O)Nc1sc(-c2ccc(F)cc2)cc1C(N)=O [GW789449] | 24% | 98.6% | 89% | 67% | 1% | 0% | 0% | 32% | 21% | 98.6% |
| COc1cc2ncn(-c3cc(OCC4CCCCC4)c(C(N)=O)s3)c2cc1OC [GSK204559] | 5% | 31% | 0% | 0% | 13% | 0% | 3% | 30% | 0% | 12% |
| CN(c1cccc(CNc2nc(Nc3ccc4c(c3)CC(=O)N4)ncc2C(F)(F)F)c1)S(C)(=O)=O | 0% | 98.3% | 93.5% | 79% | 0% | 0% | 15% | 97.5% | 0% | 58% |

| SMILES | %Inh (TNNI3K) | %Inh (TRKA) | %Inh (TRKB) | %Inh (TRKC) | %Inh (TRPM6) | %Inh (TSSK1B) | %Inh (TSSK3) | %Inh (TTK) | %Inh (TXK) | %Inh [1] |
| --- | --- | --- | --- | --- | --- | --- | --- | --- | --- | --- |
| Cc1ccc(C(=O)Nc2ccc(Oc3ccc4nc(NC(=O)C5CC5)cn4c3)c(F)c2)c(=O)n1-c1ccccc1 | 24% | 100% | 99.9% | 99% | 0% | 12% | 0% | 17% | 76% | 20% |
| COc1cc(Nc2nccc(N3CCC(NC(=O)c4cccc(C#N)c4)C3)n2)cc(OC)c1OC (stereo not drawn) [GSK1379751] | 14% | 60% | 53% | 64% | 0% | 10% | 7% | 0% | 9% | 72% |
| C[C@@H]1CNc2c(sc3ccc4nc(-c5ccc(O)cc5)ccc4c23)C(=O)N1 | 1% | 7% | 0% | 0% | 0% | 0% | 4% | 9% | 7% | 74% |
| CCn1c(-c2nonc2N)nc2cncc(CNC3CCNCC3)c21.Cl [SB-747651] | 4% | 0% | 43% | 24% | 21% | 55% | 6% | 0% | 16% | 31% |
| CC(C)S(=O)(=O)N1CCN(Cc2ccc3c(c2)nc(NC(=O)c2ccsc2)n3C[C@H](O)c2ccccc2)CC1 [GW635815] | 8% | 100% | 94.2% | 95.5% | 18% | 5% | 16% | 29% | 0% | 66% |
| CS(=O)c1ccc(-c2coc3ccc(-c4n[nH]c(=O)o4)cc23)cc1 (stereo not drawn) | 0% | 26% | 0% | 39% | 0% | 0% | 0% | 0% | 4% | 9% |
| Cl.c1ccc(Oc2ccc(Nc3ccnc4cc(-c5ccc(CN6CCNCC6)o5)ccc34)cc2)nc1 [GW567142] | 0% | 98.7% | 0% | 15% | 50% | 0% | 5% | 0% | 11% | 3% |
| C[C@@H]1CCN(C(=O)N2CCCC2)C[C@@H]1N(C)c1ncnc2[nH]ccc12 | 18% | 85% | 55% | 26% | 4% | 5% | 4% | 89% | 4% | 100% |
| O=C(Nc1cccc(C(F)(F)F)c1)c1cccc(Oc2ccc3nccn3n2)c1 | 35% | 0% | 22% | 50% | 0% | 0% | 16% | 0% | 7% | 23% |
| CC(C(=O)NC1CCN(c2ccnc(Nc3ccc(F)cc3)n2)C1)c1ccc(Cl)cc1 (stereo not drawn) [GSK1379713] | 0% | 33% | 11% | 0% | 0% | 0% | 5% | 11% | 0% | 9% |
| CC(=O)c1c(-c2ccncc2)[nH]c(-c2ccncc2)c1C [GW493036] | 0% | 0% | 0% | 0% | 33% | 34% | 13% | 3% | 35% | 42% |
| Cc1cccc2c(-c3ccncc3)c(-c3ccc(F)cc3)nn12.Cl [GW461487] | 8% | 37% | 0% | 0% | 0% | 4% | 15% | 0% | 0% | 7% |
| COc1cc2c(Nc3ccc(NC(=O)c4ccccc4)cc3)ncnc2cc1OCCCN1CCOCC1 [GSK301329] | 9% | 84% | 0% | 0% | 23% | 0% | 16% | 50% | 4% | 2% |
| CNC(=O)c1ccccc1Nc1nc(Nc2cccc(CS(C)(=O)=O)c2)ncc1C.O=CO [GSK1520489] | 66% | 98% | 91.1% | 97.4% | 78% | 9% | 0% | 93.8% | 99.7% | 99.6% |
| Cn1ccc2ncnc(Oc3ccc(NC(=O)Nc4cccc(C(F)(F)F)c4)c(Cl)c3)c21 | 87% | 53% | 84% | 84% | 0% | 0% | 0% | 25% | 0% | 0% |
| Cc1ccc(CC(=O)N2CCc3cc(-c4cn(C)c5ncnc(N)c45)ccc32)cc1 [GSK2634758] | 0% | 10% | 34% | 29% | 5% | 6% | 13% | 0% | 8% | 0% |
